# TGFb SMAD3 inh – qHTS for Inhibitors of TGF-b; HepG2 CAGA-GFP TGF-b/SMAD3 reporter, GFP fluorescence, 18 h; TGF-beta stimulated, 500 pg/mL final; Potency, µM (doses to about 46.1 µM), hits mostly inhibitors; 410,000 compounds, 1.2% hits; AID 588855, 2011; further: nearly all actives have a fitted effect of over 65% in size
#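 TGF-beta reporter screen: HEPG2 CAGA-GFP, 1% FBS, 500 pg/mL TGF-beta final, 18 h; per-cell GFP summed per well; curves fitted and categorized by class.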
# HT1080 IDH1KD tx – qHTS for induction of synthetic lethality in tumor cells producing 2HG: qHTS for the HT-1080-IDH1KD cell line. HT-1080 IDH1 knockdown viability, ATP luminescence, 48 h. Potency, µM (series often up to 46.1 µM), actives largely listed as cytotoxic. 360,000 compounds, 2% hits
#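 IDH1KD HT-1080 cells, 750/well, RPMI + 5% FBS; compound pinned after 2 h settling; 48 h, 37 °C; CellTiter-Glo luminescence; % activity normalised to DMSO and no-cell wells; curves fitted, classed by r2 and efficacy.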
# HT1080-NT tox – qHTS for induction of synthetic lethality in tumor cells producing 2HG: qHTS for the HT-1080-NT fibrosarcoma cell line | HT-1080-NT fibrosarcoma viability, CellTiter-Glo ATP luminescence, 48 h | Potency, µM (titrated, usually from 46.1 µM), most hits filed as cytotoxic | 360,000 compounds, 1.6% hits | AID 686970, 2013;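 further: NT is the 2HG producing partner of a matched IDH1 knockdown line; nearly all actives have a fitted effect of over 55% in size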
#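 Compounds were tested in concentration-response format on HT-1080-NT cells for 48 hours at 37 degrees C. Cell viability came from CellTiter-Glo luminescence; curves were classified by r2, response magnitude and activity.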
# Giardia killer – Small Molecules that selectively kill Giardia lamblia: qHTS. Giardia lamblia trophozoite viability. activity change, % at 7.66 µM, hits read low. 340,000 compounds, 0.15% hits. AID 540267, 2011; in the data active means activity change below about -80%; inconclusive means between about -30% and that limit;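 further: parasites exposed to compound for two days anaerobically before the ATP read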
#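 Compounds were tested on trophozoites seeded at 100 cells/well and held 48 hrs at 37 deg C anaerobically. An ATP-based luminescent kit measured the remaining live cells.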
# IL1B secr inh – qHTS for Inhibitors of Inflammasome Signaling: IL-1-beta AlphaLISA Primary Screen | 360,000 compounds, 4.7% hits | THP-1 LPS/ATP IL-1B secretion, AlphaLISA, 16 h; active compounds read low | activity change, % at 57.5 µM; in the data active means activity change below about -50%; inconclusive means mostly about -30% to -49%
#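 Secreted IL-1B measured by AlphaLISA bead assay after 16 h compound exposure of THP-1 cells; compounds (final up to 57.5 uM) added 1 h before LPS (250 ng/mL) and ATP (1.25 mM) stimulation; lower signal means less secretion.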
# HepG2 tox-1 – qHTS for Inhibitors of TGF-b: Cytotox Counterscreen; HepG2 CAGA-GFP viability, ATP luminescence, 18 h; Potency, µM (titrated, usually from 46.1 µM), actives largely listed as cytotoxic; 410,000 compounds, 0.76% hits; AID 588856, 2011
#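 CellTiter-Glo luminescence gave cytotoxicity after 18 hours at 37 degrees C. The cells were HepG2 CAGA-GFP in 1% FBS DMEM, stimulated with 500 pg/mL TGF-beta after compound addition. %Activity was normalised to no-cell wells (complete cell-killing) and DMSO (no toxicity), and curves were fitted and classified.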
# TGFb confirm – qHTS for Inhibitors of TGF-b: Confirmation of Cherry Picks; Potency, µM (series often up to 46.1 µM), actives largely listed as inhibitors; HepG2 CAGA-GFP TGF-b reporter, GFP fluorescence, 18 h; cells stimulated with TGF-beta, 500 pg/mL; AID 720534, 2013; 1,600 compounds, 63% hits; shares compounds with TGFb SMAD3 inh; further: nearly all actives have a fitted effect of over 65% in size
# HepG2 tox-2 – qHTS for Inhibitors of TGF-b: Cytotox Counterscreen for Cherry Picks. shares compounds with TGFb SMAD3 inh. HepG2 CAGA-GFP viability, ATP luminescence, 18 h; cells stimulated with TGF-beta, 500 pg/mL. Potency, µM (top dose mostly 46.1 µM), usual class: inhibitors. 1,600 compounds, 27% hits; further: nearly all actives have a fitted effect of over 70% in size
# CCL64 TGFb inh – qHTS for Inhibitors of TGF-b: CCL64 Cells Orthogonal Assay for Cherry Picks; shares compounds with TGFb SMAD3 inh; CCL64 CAGA-GFP reporter, TGF-b stimulated, GFP fluorescence, 18 h; Potency, µM (series often up to 46.1 µM), actives largely listed as inhibitors; 1,600 compounds, 41% hits; AID 720536, 2013; further: nearly all actives have a fitted effect of over 65% in size
# TGFb COP inh – qHTS for Inhibitors of TGF-b: Hit Validation in HepG2 Cells using COP promoter; shares compounds with TGFb SMAD3 inh; HepG2 COP-GFP TGF-b reporter, GFP fluorescence, 18 h; cells stimulated by added recombinant TGF-beta; Potency, µM (series often up to 46.1 µM), usual class: inhibitors; 1,600 compounds, 3% hits; AID 720537, 2013; further: nearly all actives have a fitted effect of over 70% in size
# Hits are given with their value; . = inactive; ? = inconclusive; / = no result shown. This is a sample that favours compounds with a hit; in the whole collection about 6.5% have one here. Unless noted, the call rests on the fitted dose curve; in most records, active means well fitted curve in the direction sought with a large enough effect; inconclusive means small, poorly fitted or top-dose-only effect, or another doubt; inactive means no such curve, though single readings can be large; an effect the other way counts as inactive or inconclusive.
SMILES,TGFb SMAD3 inh,HT1080 IDH1KD tx,HT1080-NT tox,Giardia killer,IL1B secr inh,HepG2 tox-1,TGFb confirm,HepG2 tox-2,CCL64 TGFb inh,TGFb COP inh
COc1ccc(C(Nc2ccccn2)c2c(NC(=O)c3ccco3)sc(C)c2C)cc1 (stereo unspecified),.,.,.,.,?,.,/,/,/,/
O=C(c1cc(-c2ccccc2)n[nH]1)N1CCc2c([nH]c3ccccc23)C1c1ccccn1 (stereo unspecified),20µM,?,?,.,-65,.,15µM,?,?,.
COc1ccc(C(=O)/C=C/c2ccc(OC)c(Cn3nnc4ccccc43)c2)cc1,.,.,.,.,?,.,/,/,/,/
Cc1ccc2cc(CN(CC3CCCO3)C(=S)NCc3ccco3)c(=O)[nH]c2c1C (stereo unspecified),.,?,.,.,?,.,/,/,/,/
Cc1ccnc2nc(NC(=O)c3ccco3)nn12,.,.,.,.,.,.,/,/,/,/
O=C(NCc1ccco1)c1ccc2c(c1)N(Cc1c(F)cccc1Cl)C(=O)c1ccccc1S2,?,/,/,/,/,.,/,/,/,/
O=C(c1ccc2c(Cl)c3c(nc2c1)CCCC3)N1CCN(c2ccc(Cl)cc2)CC1,.,/,/,/,/,.,/,/,/,/
O=S(=O)(c1ccc(NC(=S)NN=Cc2ccccc2O)cc1)N1CCCCC1,13µM,?,.,.,?,.,16µM,?,?,.
CC(=O)Oc1c(Br)cc(N(C(C)=O)S(=O)(=O)c2ccccc2)c2ccccc12,8.91µM,?,?,.,.,.,16.4µM,?,13µM,?
COc1cc(CN2CCc3ccccc3C2)ccc1O,4.5µM,?,?,.,-90,.,7.3µM,15µM,2.9µM,.
O=C(CN(C(=O)CCC(=O)Nc1nccs1)c1ccc2c(c1)OCO2)NCc1ccc(F)cc1,.,.,.,.,.,.,/,/,/,/
COc1ccc(N(C(=O)CCl)C(C(=O)NCCc2ccccc2)c2cccs2)cc1Cl (stereo unspecified),7.94µM,5.8µM,18.4µM,.,-102.7,.,4.61µM,5.17µM,2.06µM,20.6µM
